An excerpt weighted towards active compounds, which were near 19% of everything screened.
DT40 TDP1 CPT: growth inhibition of DT40 Tdp1-/-;hTDP1 cells with camptothecin (screen for TDP1 inhibitors); chicken DT40 Tdp1-/-;hTDP1 cells + 20 nM CPT, ATP luminescence, 48 h; Potency, µM (doses to about 46.2 µM), hits mostly inhibitors; actives 12% (n = 420,000); also: nearly all actives have a fitted effect of over 55% in size
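Chicken DT40 Tdp1-/- cells complemented with human TDP1, 400 cells/well, exposed to compounds plus 20 nM camptothecin for at least 48 h at 37 C; viability read as ATP content by CellTiter-Glo luminescence.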
HT1080 IDH1KD tx: kills HT-1080 cells with IDH1 knockdown; AID 686971; actives 2% (n = 360,000); HT-1080 IDH1 knockdown viability, ATP luminescence, 48 h; Potency, µM (series often up to 46.1 µM), usual class: cytotoxic
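CellTiter-Glo luminescence after 48 h compound exposure at 37 degrees C of IDH1-knockdown HT-1080 cells in 5% FBS RPMI. %Activity scaled between DMSO wells and cell-free media wells, with curves fitted and assigned curve classes.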
KB-3-1 tox: kills parental KB-3-1 adenocarcinoma cells; KB-3-1 viability, CellTiter-Glo ATP luminescence, 72 h; Potency, µM (doses to about 46.1 µM), hits mostly cytotoxic; actives 1.4% (n = 400,000); AID 1347075; also: nearly all actives have a fitted effect of over 60% in size
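Using CellTiter-Glo luminescence, growth of non-resistant KB-3-1 adenocarcinoma cells is assessed 72 h after pin-tool compound addition at 37 °C. Normalized responses across the concentration series yield fitted curves.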
HT1080NT lethal: kills 2HG-producing HT-1080-NT fibrosarcoma cells | HT-1080-NT fibrosarcoma viability, CellTiter-Glo ATP luminescence, 48 h | Potency, µM (titrated, usually from 46.1 µM), most hits filed as cytotoxic | actives 1.6% (n = 360,000) | AID 686970;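 also: NT is the 2HG producing partner of a matched IDH1 knockdown line; nearly all actives have a fitted effect of over 55% in size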
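750 cells/well, RPMI + 5% FBS; 2 h settle, compound pin-transfer, 48 h at 37 degrees C. CellTiter-Glo 10 min RT, luminescence. Normalized to DMSO and media-only wells.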
KB-V1 MDR tox: kills drug-selected multidrug resistant KB-V1 cells. KB-V1 MDR cells viability, CellTiter-Glo, 72 h. Potency, µM (series often up to 46.1 µM), hits mostly cytotoxic. actives 3.4% (n = 400,000). AID 1347076; also: nearly all actives have a fitted effect of over 60% in size
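Drug-selected KB-V1 cells, grown in DMEM lacking phenol red with 10% FBS, receive compound titrations; after three days at 37 degrees C, surviving cell ATP is quantified by CellTiter-Glo luminescence and responses normalized and curve-fitted.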
TDP1 cell noCPT: qHTS for Inhibitors of human tyrosyl-DNA phosphodiesterase 1 (TDP1): qHTS in cells in absence of CPT; DT40 Tdp1-/- hTDP1 cells, no CPT, ATP luminescence, 48 h; Potency, µM (titrated, usually from 46.2 µM), usual class: inhibitors; actives 15% (n = 420,000); AID 686978, 2013; also: nearly all actives have a fitted effect of over 55% in size
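Seeded 400 DT40-hTDP1 cells/well (vehicle DMSO, no 20 nM CPT); pinned compounds; ≥48 hr at 37 °C; CellTiter-Glo luminescence as viability measure.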
Hits are given with their value; [ ] = remark or other dose. Calls follow the shape of the dose curve; as a rule, active = well fitted curve in the direction sought with a large enough effect; inconclusive = small, poorly fitted or top-dose-only effect, or another doubt; inactive = no such curve, though single readings can be large; an effect the other way counts as inactive or inconclusive.

What do the screens show for `Cc1ccc(C(=O)Nc2ccccc2C(=O)NCc2ccccc2)cc1`?
DT40 TDP1 CPT: inconclusive; HT1080 IDH1KD tx: inactive; KB-3-1 tox: inactive; HT1080NT lethal: inactive; KB-V1 MDR tox: 4.6µM; TDP1 cell noCPT: inconclusive

What do the screens show for `CCCOc1ccc(-c2nn(-c3ccccc3)cc2/C=C2\SC(N)=NC2=O)cc1`?
DT40 TDP1 CPT: inactive; HT1080 IDH1KD tx: inactive; KB-3-1 tox: inactive; HT1080NT lethal: inactive; KB-V1 MDR tox: inactive; TDP1 cell noCPT: inactive

Results for C=CCNC(=O)CN1C(=O)c2cccc3cccc1c23 ?
DT40 TDP1 CPT: inactive; HT1080 IDH1KD tx: inactive; KB-3-1 tox: inactive; HT1080NT lethal: inactive; KB-V1 MDR tox: inactive; TDP1 cell noCPT: inactive

What do the screens show for `c1ccc(Sc2ccccn2)cc1`?
DT40 TDP1 CPT: inactive; HT1080 IDH1KD tx: inactive; KB-3-1 tox: inactive; HT1080NT lethal: inactive; KB-V1 MDR tox: inactive; TDP1 cell noCPT: inactive

How did Cc1cccc2c(N3CCCC3)nc(CNS(=O)(=O)c3ccc4ccccc4c3)nc12 do in these assays?
DT40 TDP1 CPT: inactive[9.04 µM]; TDP1 cell noCPT: inconclusive

Results for COc1ccc2cc1Oc1ccc(cc1)C[C@H]1c3c(cc(OC)c4c3Oc3c(ccc5c3[C@H](C2)N(C)CC5)O4)CCN1C ?
DT40 TDP1 CPT: 5.8µM; HT1080 IDH1KD tx: inactive; KB-3-1 tox: inactive; HT1080NT lethal: inactive; KB-V1 MDR tox: inconclusive; TDP1 cell noCPT: 5.2µM

What do the screens show for `Cc1ncc(CN2CCC(CO)(Cc3ccccc3)CC2)s1`?
DT40 TDP1 CPT: inactive; HT1080 IDH1KD tx: inactive; KB-3-1 tox: inactive; HT1080NT lethal: inactive; KB-V1 MDR tox: inactive; TDP1 cell noCPT: inactive

How did Cc1ccc(/C=N/NC(=O)c2ccncc2)s1 do in these assays?
DT40 TDP1 CPT: 6.51µM; HT1080 IDH1KD tx: inactive; KB-3-1 tox: inactive; HT1080NT lethal: inactive; KB-V1 MDR tox: inactive; TDP1 cell noCPT: 14.6µM

Results for CCOC(=O)C(=O)N(C)c1c(CC)nc2c(OCc3cc(Cl)cc(Cl)c3)cccn12 ?
DT40 TDP1 CPT: 18.4µM; HT1080 IDH1KD tx: inactive; KB-3-1 tox: inactive; HT1080NT lethal: inactive; KB-V1 MDR tox: inactive; TDP1 cell noCPT: 20.6µM

What do the screens show for `Cc1ccc(N(C)S(=O)(=O)c2nnc(NC(=O)CC(C)C)s2)cc1`?
DT40 TDP1 CPT: inactive; TDP1 cell noCPT: inactive

What do the screens show for `O=C(c1cccs1)N1C[C@@H](O)[C@H](n2cc(-c3ccc(F)cc3)nn2)C[C@@H]1c1ccc(Cl)cc1`?
DT40 TDP1 CPT: inconclusive; HT1080 IDH1KD tx: inconclusive; KB-3-1 tox: inconclusive; HT1080NT lethal: inconclusive; KB-V1 MDR tox: inconclusive; TDP1 cell noCPT: 23.1µM

What do the screens show for `COc1ccc(CCc2ccc3ccccc3n2)cc1`?
DT40 TDP1 CPT: inactive; HT1080 IDH1KD tx: inactive; KB-3-1 tox: inactive; HT1080NT lethal: inactive; KB-V1 MDR tox: inactive; TDP1 cell noCPT: inconclusive

Results for CC(OC(=O)c1nn(C(C)C)c(=O)c2ccccc12)C(=O)Nc1ncc(Cl)cc1Cl (centres undefined) ?
DT40 TDP1 CPT: inconclusive; HT1080 IDH1KD tx: inactive; KB-3-1 tox: inactive; HT1080NT lethal: inactive; KB-V1 MDR tox: inactive; TDP1 cell noCPT: 18µM

How did O=S(=O)(c1cc(C(F)(F)F)ccc1Cl)N1CCCCCC1 do in these assays?
DT40 TDP1 CPT: inactive; HT1080 IDH1KD tx: inactive[9.24 µM]; KB-3-1 tox: inactive; HT1080NT lethal: inactive; KB-V1 MDR tox: inactive; TDP1 cell noCPT: inactive

What do the screens show for `COc1ccc2c(c1)NC(c1ccc(F)cc1)=NC(c1ccc(F)cc1)=N2`?
DT40 TDP1 CPT: inconclusive; KB-3-1 tox: inactive; KB-V1 MDR tox: inactive; TDP1 cell noCPT: inconclusive

Results for COc1ccccc1C(=O)CC(=O)C(=O)Nc1cccc([N+](=O)[O-])c1C ?
DT40 TDP1 CPT: 16.4µM; HT1080 IDH1KD tx: inconclusive; KB-3-1 tox: inactive; HT1080NT lethal: inconclusive; KB-V1 MDR tox: inconclusive; TDP1 cell noCPT: 11.6µM

Results for O=C(NC(=S)N1CCCCC1c1cccnc1)c1ccc(F)cc1 (centres undefined) ?
DT40 TDP1 CPT: inactive; HT1080 IDH1KD tx: inactive; KB-3-1 tox: inactive; HT1080NT lethal: inactive; KB-V1 MDR tox: inactive; TDP1 cell noCPT: inactive

Results for CCN(C(=O)c1ccco1)c1nc(-c2ccc(OC)cc2)cs1 ?
DT40 TDP1 CPT: inactive; HT1080 IDH1KD tx: inactive; KB-3-1 tox: inactive; HT1080NT lethal: inactive; KB-V1 MDR tox: inactive; TDP1 cell noCPT: inconclusive

Results for O=C(c1cccs1)N1C[C@@H](n2cc(-c3ccc(F)cc3)nn2)[C@H](O)C[C@@H]1c1ccccc1 ?
DT40 TDP1 CPT: 14.6µM; HT1080 IDH1KD tx: inactive; KB-3-1 tox: inactive; HT1080NT lethal: inactive; KB-V1 MDR tox: inactive; TDP1 cell noCPT: 20.6µM

Results for COc1cccc(C(=O)NN2c3ccccc3CCc3ccccc32)c1 ?
DT40 TDP1 CPT: 21µM; HT1080 IDH1KD tx: inconclusive; KB-3-1 tox: inactive; HT1080NT lethal: inactive; KB-V1 MDR tox: inactive; TDP1 cell noCPT: 10µM

How did CC/C(=N\NC(=O)Cc1ccc(Br)cc1)c1cccs1 do in these assays?
DT40 TDP1 CPT: inactive; HT1080 IDH1KD tx: inactive; KB-3-1 tox: inactive; HT1080NT lethal: inactive; KB-V1 MDR tox: inactive; TDP1 cell noCPT: inactive

How did CCN(CC)CCNc1nc(-n2nc(C)cc2C)nc2sc3c(c12)CC(C)(C)OC3 do in these assays?
DT40 TDP1 CPT: inconclusive; HT1080 IDH1KD tx: inconclusive; KB-3-1 tox: inconclusive; HT1080NT lethal: inconclusive; KB-V1 MDR tox: inconclusive; TDP1 cell noCPT: 10.3µM

How did NS(=O)(=O)c1ccc(CCNCc2cc(Br)ccc2OCc2ccccc2)cc1 do in these assays?
DT40 TDP1 CPT: 15µM; HT1080 IDH1KD tx: inactive; KB-3-1 tox: inactive; HT1080NT lethal: inactive; KB-V1 MDR tox: inconclusive; TDP1 cell noCPT: 12µM

What do the screens show for `O=C(COCc1cc(-c2ccc(F)cc2)on1)Nc1cc(Cl)ccc1O`?
DT40 TDP1 CPT: inconclusive; KB-3-1 tox: inactive; KB-V1 MDR tox: inactive; TDP1 cell noCPT: inconclusive

Screening data: PubChem, National Center for Advancing Translational Sciences (NCATS)
